In the library only some 1.7% were active in any assay of this set; here they are far more common.
GLP-1R inv ag: acts as inverse agonist at human GLP-1 receptor; P43220; HEK293 GLP-1R CRE-luciferase, luminescence, 24 h; GLP-1R form is constitutively active; Potency, µM (titrated, usually from 38.3 µM), for inactives: top-dose activity change, negative = inhibition, usual class: inhibitors; 410,000 compounds, 1.6% hits; AID 624417; further: on the % scale 0 is the no-effect control and ±100 the full control effect; nearly all actives have a fitted effect of over 55% in size
Target sequence (P43220 whole entry, looked up): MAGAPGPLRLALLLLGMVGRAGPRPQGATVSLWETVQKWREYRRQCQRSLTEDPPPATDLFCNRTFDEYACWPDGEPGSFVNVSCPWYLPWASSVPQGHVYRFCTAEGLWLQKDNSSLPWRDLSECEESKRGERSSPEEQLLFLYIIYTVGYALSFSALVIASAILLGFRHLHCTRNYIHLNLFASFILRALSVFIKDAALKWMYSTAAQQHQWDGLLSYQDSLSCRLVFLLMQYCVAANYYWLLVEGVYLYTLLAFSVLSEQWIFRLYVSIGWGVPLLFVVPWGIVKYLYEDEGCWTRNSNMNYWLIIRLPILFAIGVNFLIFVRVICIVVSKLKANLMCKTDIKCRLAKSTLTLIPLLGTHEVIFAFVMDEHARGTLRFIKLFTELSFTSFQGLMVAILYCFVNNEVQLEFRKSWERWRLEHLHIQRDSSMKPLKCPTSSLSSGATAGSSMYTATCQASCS
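GLP-1R inverse agonism mode: basal reporter luminescence in engineered HEK293 cells measured after one day of compound exposure at 37 deg C, with a 12 min room-temperature detection step.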
PTHR1 ag: agonists of human PTHR1 parathyroid hormone receptor; HEK293 GP2 PTHR1 cells, GloSensor cAMP luminescence, 1 h; Potency, µM (doses to about 115 µM), inactives show at the highest dose activation, actives largely listed as activators; 410,000 compounds, 0.075% hits; further: nearly all actives have a fitted effect of over 55% in size
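HEK-293-derived GP2 cells expressing PTHR1 and a GloSensor cAMP reporter, 3,000/well, plated overnight, given luciferin plus IBMX (each 0.5 mM as added) for 1 h at 37 °C, then compound for 1 h at 37 °C. Luminescence was read after 15 min at room temperature.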
GLP1R cytotox: cytotoxic in the GLP-1 receptor inverse agonist counter-screen; HEK293 cAMP-luciferase reporter cells, luminescence, 24 h; Potency, µM (top dose mostly 38.3 µM), for the others: at the top dose activity change, negative = inhibition, usual class: inhibitors; 410,000 compounds, 0.13% hits;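 further: loss of luciferase light is scored as toxicity; on the % scale 0 is the no-effect control and ±100 the full control effect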
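Cells in DMEM/10% Nu serum/1% pen-strep, 1536-well format. Pre-incubated 12 h, dosed with 23 nL compound, incubated a further 24 h. Luciferase detection, 12 min at room temp, luminescence.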
RGS4 inhibitor: inhibitors of human regulator of G protein signaling 4. Transcreener GDP fluorescence polarization, RGS4-accelerated GTP hydrolysis. Potency, µM (doses to about 114 µM), for inactives: top-dose activity change, negative = inhibition, usual class: inhibitors. AID 504845. 390,000 compounds, 0.039% hits; further: on the % scale 0 is the no-effect control and ±100 the full control effect; nearly all actives have a fitted effect of over 75% in size
Target sequence (P49798 whole entry, looked up): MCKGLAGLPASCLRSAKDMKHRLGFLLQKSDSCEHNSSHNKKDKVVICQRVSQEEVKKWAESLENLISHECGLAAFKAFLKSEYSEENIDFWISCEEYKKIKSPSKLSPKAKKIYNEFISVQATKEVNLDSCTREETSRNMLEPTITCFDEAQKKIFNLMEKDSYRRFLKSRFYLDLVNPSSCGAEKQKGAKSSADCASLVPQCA
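MLSMR compounds (23 nl, pin-transferred) preincubated 10 min at room temperature with a 500nM (2x) first reagent, then RGS4 at 900nM (2x) plus Transcreener GDP mix added; fluorescence polarization (620/688 nm) read before and after 90 min at 30 °C.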
GLP-1R agonist: activates the human GLP-1 receptor. P43220. Potency, µM (highest dose often 45.6 µM), without a hit: at the highest dose activation, usual class: activators. HEK293 GLP-1R CRE-luciferase, luminescence, 4-6 h; cells express a hypersensitive GLP-1R form. AID 624172. 380,000 compounds, 0.007% hits; further: % of control where 0% means no effect
* hit, by the source's call; i = inactive; u = inconclusive; x = no result given; ! = not active in a repeat; [ ] = another dose, or the depositor's remark. The call rests on the fitted dose curve; in most records, active means well fitted curve in the direction sought with a large enough effect; inconclusive means small, poorly fitted or top-dose-only effect, or another doubt; inactive means no such curve, though single readings can be large; an effect the other way counts as inactive or inconclusive. Potency means the concentration at half of the fitted maximal effect.

SMILES	GLP-1R inv ag	PTHR1 ag	GLP1R cytotox	RGS4 inhibitor	GLP-1R agonist
C=CCC[C@H](Cc1ccc(F)cc1)C(=O)OC[C@@H](Cc1c[nH]c2ccccc12)NC(=O)[C@H](CC=C)CC(=O)N(CCO)Cc1ccccc1	2.8µM*	-6%	u	5%	-5%
CCc1ccc(C(=O)c2cn(CC(=O)Nc3ccc(F)cc3)c3cc4c(cc3c2=O)OCO4)cc1	8%	-10%	4%	u	0%
CCN(CC)CCNC(=O)c1ccc(NC(=O)c2ccc(Cl)c(S(=O)(=O)N3CCCCCC3)c2)cc1	4µM*	-7%	u	0%	u
Cc1ccc(NC(=S)NCc2ccccn2)cc1	u	16µM*	u	-51%	-15%
CCN(C(=O)c1ccc(C(C)(C)C)cc1)c1nnc(Cn2nnc3ccccc32)s1	5µM*	-11%	-17%	-1%[11.4 µM]	-2%
COc1ccc(OCC(O)Cn2ccnc2C)cc1 (stereo not given)	10%	10µM*	-16%	-5%	-2%
O=S(Cc1cc(Oc2ccccc2)nc(-c2ccccc2)n1)c1ccccc1 (stereo not given)	10µM*	-8%	13%	5%[11.4 µM]	12%
COCCS(=O)(=O)N(Cc1ccc(Br)cc1)[C@@H](C)C(=O)OC	3%	-3%	6%	-11%	0%
CN1CCN(c2cc(N3CCN(C(=O)c4ccco4)CC3)c3c4c(onc24)-c2ccccc2C3=O)CC1	u	i	u	-27%	10%
CC(C)Oc1ccc(CN2CCCC(CO)(Cc3ccc(F)cc3)C2)cc1 (stereo not given)	11µM*	-9%	-15%	-11%	14%
CNc1ccc(S(=O)(=O)NCC(=O)NCCCc2ccccc2)cc1[N+](=O)[O-]	5%	-11%	-30%	u	1%
COc1ccccc1C(=O)NC(=O)COC(=O)Cc1n[nH]c(=O)c2ccccc12	39%	50µM*	13%	30%	1%
COC(=O)CNC(c1ccccc1Cl)c1cc(Br)ccc1NS(=O)(=O)c1ccc(C)cc1 (stereo not given)	3.5µM*	i	3%	-12%	-18%
COc1ccccc1NS(=O)(=O)c1cccc(C(=O)NCC(c2ccccc2OC)N2CCCC2)c1 (stereo not given)	u	-18%	11%	-13%	5%
CCN(C(=O)c1ccc2c(c1)N(Cc1cccc(Cl)c1)C(=O)c1ccccc1S2=O)c1ccccc1 (stereo not given)	10µM*	i	-27%	-7%	x
O=C(c1ccc2c(c1)CCC2)N1CCN(Cc2c(F)cccc2Cl)CC1	10µM*	-17%	2%	x	-7%
O=C(CCCOc1ccccc1)N1CCN(c2ccccn2)CC1	10µM*	-34%[57.5 µM]	-11%	17%	-6%
CCn1c(SCC(=O)c2cc(C)n(C)c2C)nnc1-c1ccccc1	-27%	-8%	-14%	-6%	-6%
O=C(c1ccc(Cl)c(Cl)c1)N1CCC(=O)N(C(COCc2cccc(Cl)c2)Cc2ccccc2)CC1 (stereo not given)	4µM*	-12%	-17%	-10%	-5%
Cc1ccc(Nc2c(-c3ccsc3)nc3c(C)cccn23)cc1	u	-77%	3%	-3%	x
CCC(=O)N1CCN(c2ccccc2NC(=O)COc2ccc(C(C)C)cc2)CC1	10µM*	-9%	-9%	23%	15%
COc1ccc(-c2cc(C3CCN(Cc4cccc(C(F)(F)F)c4)CC3)[nH]n2)cc1	5µM*	-91%	u	-11%	5%
CC(C)[C@H](NS(=O)(=O)c1ccccc1F)C(=O)NC1CCCCC1	13%	-8%	1%	0%	1%
COc1ccc(-c2csc3ncnc(NCCCO)c23)cc1	-40%	-18%	-6%	-8%	-1%
COc1ccc(Cl)cc1NC(=O)CN1c2ccccc2S(=O)(=O)c2ccccc21	u	i	-1%	-13%	x
SMILES	GLP-1R inv ag	PTHR1 ag	GLP1R cytotox	RGS4 inhibitor	GLP-1R agonist
Cc1ccc(OC(C)C(=O)Nc2ccc(C)c(S(=O)(=O)Nc3ccc(C)cc3C)c2)cc1 (stereo not given)	4µM*	-59%	-9%	17%	-4%
COc1cccc(NC(=O)CN(C)C(=O)c2cccc(S(=O)(=O)N3CC4(C)CC3CC(C)(C)C4)c2)c1 (stereo not given)	2%	i	2%	-5%	9%
CCOc1ccc(CCNC(=O)Cn2nc(CC)n3c(cc4ccccc43)c2=O)cc1	-12%	i	3%	0%	x
Cc1sc2ncn(CC(=O)Nc3ccc(F)cc3Cl)c(=O)c2c1S(=O)(=O)N1CCN(c2ncccn2)CC1	9%	-16%	5%	-28%	0%
CCn1c2ccccc2c2cc(/C=N/n3c(-c4cc(C)[nH]n4)n[nH]c3=S)ccc21	2.5µM*	i	-23%	-51%	17%
S=c1nc2ccccc2c2nc(-c3ccccc3)[nH]n12	u	i	0.89µM*	-43%	-3%
CC1CCCCC1NCC#CCOc1ccc(Cl)cc1 (stereo not given)	11µM*	i	2%	-22%	-3%
CCCN(CCC)C(=O)Cn1c(=O)n(Cc2ccc(C(=O)NCCc3ccc(OC)c(OC)c3)cc2)c(=O)c2ccccc21	1%	u	6%	4%	0%
CCn1c(SCC(=O)N2CCN(c3ccccc3)CC2)nnc1-c1c[nH]c2ccccc12	4µM*	-13%	2%	u	-1%
O=C(NCC1CCCO1)c1cc(-c2ccccc2F)no1 (stereo not given)	27%	-28%	-20%	17%	14%
CCOc1cc(/C=N/NC(N)=S)cc(Br)c1OCc1ccccc1C	u	i	u	u	-10%
CN(C)CCOC1c2ccccc2C=Cc2ccccc21	u	-4%	6%	4%	4%
COc1cccc(OC)c1OCCCCN1CCC(Cc2ccccc2)CC1	u	-17%	-8%	11%	-1%
CCC1Nc2ncnc(N3CCCCC3)c2N(Cc2ccc(Cl)cc2)C1=O (stereo not given)	10µM*!	-49%	-36%	-33%	-1%
COc1ccc(NC(=O)CSc2nc3c(c(=O)[nH]2)CN(Cc2ccccc2)CC3)cc1Cl	14%	i	8%	3%	x
COC(=O)C1=C(C)NC(C)=C(C(=O)O[C@H]2CCN(Cc3ccccc3)C2)C1c1cccc([N+](=O)[O-])c1 (stereo not given in full)	x	x	x	x	-4%
CCC1Nc2ncnc(N3CCCCC3)c2N(Cc2ccc(Br)cc2)C1=O (stereo not given)	u	i	0%	4%	1%
